Measurements reported in PubChem BioAssay (NCATS).
Inconclusive results are not listed. Active and inactive are the calls of the source. The call rests on the fitted dose curve; in most records, active means well fitted cell-killing curve with a large enough effect; inconclusive means small, poorly fitted or top-dose-only effect, or effect the other way; inactive means flat fitted curve, though single readings scatter. Where a SMILES comes first, the peptide text is derived from it. [ ]: non-standard residue; d: D form. dPhe(4-Cl) = N[C@H](Cc1ccc(Cl)cc1)C(=O)O; d2Nal = N[C@H](Cc1ccc2ccccc2c1)C(=O)O; dCit = NC(=O)NCCC[C@@H](N)C(=O)O; d3Pal = N[C@H](Cc1cccnc1)C(=O)O

What was measured:
Assay in all cases: Primary qHTS to identify gynecologic anti-cancer compounds using libraries of approved drugs and bioactive compounds (AID 1345084); further: nearly all actives have a fitted effect of over 55% in size
C33A = conditions: Gynecologic cancer cell panel viability, ATPlite luminescence, 48 h; series mostly up to 57.5 µM
Method in brief: (§1)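 Cells, 1,000 per well, plated 16 h, then exposed 48 h at 37 C to compounds. Viability by ATPlite luminescence after 15 min at room temperature.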

CASKI = conditions: Gynecologic cancer cell panel viability, ATPlite luminescence, 48 h; series mostly up to 57.5 µM
Method in brief: as §1

Es-2 = conditions: Gynecologic cancer cell panel viability, ATPlite luminescence, 48 h; series mostly up to 57.5 µM
Method in brief: as §1

HeLa = conditions: Gynecologic cancer cell panel viability, ATPlite luminescence, 48 h; series mostly up to 57.5 µM
Method in brief: as §1

Hek293T = conditions: Gynecologic cancer cell panel viability, ATPlite luminescence, 48 h, control line for the selectivity index; series mostly up to 57.5 µM
Method in brief: as §1
On the % scale 0 is the no-effect control and ±100 the full control effect.

COC(=O)C[C@H]1[C@]2(C)C3=C(C)[C@H](c4ccoc4)C[C@H]3O[C@@H]2[C@H](OC(C)=O)C2[C@](C)(C(=O)OC)C=CC(=O)[C@@]21C (stereo not given in full)
inactive: Potency (C33A) | Potency (CASKI) | Potency (Es-2) | Potency (HeLa) | Potency (Hek293T)

O=C(N/N=C/c1ccc(O)c(O)c1)c1cc2ccccc2cc1O
inactive: Potency (C33A) | Potency (CASKI) | Potency (Es-2) | Potency (HeLa) | Potency (Hek293T)

O=C(O)[C@H](Cc1ccc(Nc2nccc3ccncc23)cc1)NC1=C(Br)C(=O)C12CCCCC2
inactive: Potency (C33A) | Potency (CASKI) | Potency (Es-2) | Potency (HeLa) | Potency (Hek293T)

COc1cc(C(=O)OC[C@H]2O[C@@H](Oc3ccccc3/C=C/C(=O)O)[C@H](O)[C@@H](O)[C@@H]2O)cc(OC)c1OC
inactive: Potency (C33A) | Potency (CASKI) | Potency (Es-2) | Potency (HeLa) | Potency (Hek293T)

COc1cc2c(c(OC)c1CC=C(C)C)C[C@H](c1ccc(O)cc1O)CO2
inactive: Potency (C33A) | Potency (CASKI) | Potency (Es-2) | Potency (HeLa) | Potency (Hek293T)

Cc1cccc(C)c1OCc1cc(C(=O)N2CCC(c3ccncc3)CC2)no1
inactive: Potency (C33A) | Potency (CASKI) | Potency (Es-2) | Potency (HeLa) | Potency (Hek293T)

O=C(O)c1cc(-c2c(-c3ccccc3)nn3ccccc23)n[nH]c1=O
inactive: Potency (C33A) | Potency (CASKI) | Potency (Es-2) | Potency (HeLa) | Potency (Hek293T)

CC1=C(C(=O)O)/C(=C\CO[C@@H]2O[C@H](CO)[C@@H](O)[C@H](O)[C@H]2O)C(OC(=O)/C=C\c2ccc(O)cc2)C1 (stereo not given in full)
inactive: Potency (C33A) | Potency (CASKI) | Potency (Es-2) | Potency (HeLa) | Potency (Hek293T)

O=C(O)CCCCCC[C@H]1C(=O)NC(=O)N1CC[C@@H](O)C1CCCCC1
inactive: Potency (C33A) | Potency (CASKI) | Potency (Es-2) | Potency (HeLa) | Potency (Hek293T)

Cc1cccc(-c2[nH]c(Cc3cccc(C(N)=O)c3)nc2-c2ccc3nccnc3c2)n1
inactive: Potency (C33A) | Potency (CASKI) | Potency (Es-2) | Potency (HeLa) | Potency (Hek293T)

Cc1ccc(-c2c(C(=O)CF)n(CCCO)c3ncnc(N)c23)cc1
inactive: Potency (C33A) | Potency (CASKI) | Potency (Es-2) | Potency (HeLa) | Potency (Hek293T)

COC(=O)C1=CO[C@@H](O)C2C(CO)=CCC12 (stereo not given in full)
inactive: Potency (C33A) | Potency (CASKI) | Potency (Es-2) | Potency (HeLa) | Potency (Hek293T)

COc1cc([C@H]2c3cc(O)c(OC)cc3C[C@@H](CO[C@@H]3O[C@H](CO)[C@@H](O)[C@H](O)[C@H]3O)[C@@H]2CO)ccc1O
inactive: Potency (C33A) | Potency (CASKI) | Potency (Es-2) | Potency (HeLa) | Potency (Hek293T)

C=CC1C(OC2OC(CO)C(O)C(O)C2O)OC=C2C(=O)N3C(C(=O)O)Cc4c([nH]c5ccccc45)C3CC21 (stereo not given)
inactive: Potency (C33A) | Potency (CASKI) | Potency (Es-2) | Potency (HeLa) | Potency (Hek293T)

CC1(C)CCC2(C(=O)OC3OCC(O)C(O)C3O)CCC3(C)C(=CCC4C5(C)CC(O)C(OC6OC(COC7OCC(O)C(O)C7O)C(O)C(O)C6O)C(C)(C)C5CCC43C)C2C1 (stereo not given)
inactive: activity change, negative = cytotoxicity (C33A) 7.41% [at 11.6 µM] | activity change, negative = cytotoxicity (CASKI) 17.9% [at 11.6 µM] | activity change, negative = cytotoxicity (Es-2) 5.97% [at 11.6 µM] | activity change, negative = cytotoxicity (HeLa) 7.08% [at 11.6 µM] | activity change, negative = cytotoxicity (Hek293T) -8.87% [at 11.6 µM]

C/C=C/C=C/C(=O)N1CC[C@]23c4ccccc4N[C@H]4N(C)c5cccc6c5[C@@]42CCN([C@H]6C2OC2(C)C)[C@H]13 (stereo not given in full)
inactive: Potency (C33A) | Potency (CASKI) | Potency (Es-2) | Potency (HeLa) | Potency (Hek293T)

Cn1c(=O)cc(N2CCCC(N)C2)n(Cc2cc(F)ccc2C#N)c1=O (stereo not given)
inactive: Potency (C33A) | Potency (CASKI) | Potency (Es-2) | Potency (HeLa) | Potency (Hek293T)

NCc1c[nH]c(=S)n1[C@@H]1CCc2c(F)cc(F)cc2C1
inactive: Potency (C33A) | Potency (CASKI) | Potency (Es-2) | Potency (HeLa) | Potency (Hek293T)

C=CC1(C)C=C2CCC3C(C)(C)C(O[C@@H]4O[C@@H](CO)[C@H](O)[C@H]4O)CCC3(C)C2CC1O[C@@H]1O[C@H](C)[C@H](O)[C@H](O)[C@H]1O (stereo not given in full)
inactive: Potency (C33A) | Potency (CASKI) | Potency (Es-2) | Potency (HeLa) | Potency (Hek293T)

CC1(C)CCC2(C(=O)OC3OC(CO)C(O)C(O)C3O)CCC3(C)C(=CCC4C5(C)CCC(O)C(C)(C(=O)O)C5CCC43C)C2C1O (stereo not given)
inactive: Potency (C33A) | Potency (CASKI) | Potency (Es-2) | Potency (HeLa) | Potency (Hek293T)

CC(C)CC(=O)OC1OC=C(CO[C@@H]2O[C@H](CO)[C@@H](O)[C@H](O)[C@H]2O)C2CC(O)C(O)(CO)C12 (stereo not given in full)
inactive: Potency (C33A) | Potency (CASKI) | Potency (Es-2) | Potency (HeLa) | Potency (Hek293T)

CC1=C(/C=C/C(C)=C\C=C\C(C)=C/C(=O)O)C(C)(C)CCC1
inactive: Potency (C33A) | Potency (CASKI) | Potency (Es-2) | Potency (HeLa) | Potency (Hek293T)

CC1=CCC2C(C)(C)CCC[C@]2(C)[C@@]12CC[C@](C)(CC(=O)O)O2 (stereo not given in full)
inactive: Potency (C33A) | Potency (CASKI) | Potency (Es-2) | Potency (HeLa) | Potency (Hek293T)

CCC(O)(C(=O)OCc1ccccc1NC(=O)CCC(=O)O)C(C)O (stereo not given)
inactive: Potency (C33A) | Potency (CASKI) | Potency (Es-2) | Potency (HeLa) | Potency (Hek293T)

Cc1ccc(C)c(OCCn2cc(C(=O)O)c3ccccc32)c1
inactive: Potency (C33A) | Potency (CASKI) | Potency (Es-2) | Potency (HeLa) | Potency (Hek293T)

CC(=O)N[C@H](Cc1ccc2ccccc2c1)C(=O)N[C@H](Cc1ccc(Cl)cc1)C(=O)N[C@H](Cc1cccnc1)C(=O)N[C@@H](CO)C(=O)N[C@@H](Cc1ccc(O)cc1)C(=O)N[C@H](CCCNC(N)=O)C(=O)N[C@@H](CC(C)C)C(=O)N[C@@H](CCCN=C(N)N)C(=O)N1CCC[C@H]1C(=O)N[C@H](C)C(N)=O (Ac-[d2Nal][dPhe(4-Cl)][d3Pal]SY[dCit]LRP[dA]-NH2)
inactive: Potency (C33A) | Potency (CASKI) | Potency (Es-2) | Potency (HeLa) | Potency (Hek293T)

CC1(C)CC[C@]2(C(=O)O[C@@H]3O[C@H](CO)[C@@H](O)[C@H](O)[C@H]3O)CC[C@]3(C)C(=CCC4[C@@]5(C)CC[C@H](O[C@@H]6O[C@H](C(=O)O)[C@@H](O)[C@H](O)[C@H]6O)[C@@](C)(CO)C5CC[C@]43C)C2C1 (stereo not given in full)
inactive: activity change, negative = cytotoxicity (C33A) 9.39% [at 11.6 µM] | activity change, negative = cytotoxicity (CASKI) 1.03% [at 11.6 µM] | activity change, negative = cytotoxicity (Es-2) 1.13% [at 11.6 µM] | activity change, negative = cytotoxicity (HeLa) -10.8% [at 11.6 µM] | activity change, negative = cytotoxicity (Hek293T) 5.9% [at 11.6 µM]

CC1=C(COC2OC(CO)C(O)C(O)C2O)C(C(CO)C(=O)O)CC1 (stereo not given)
inactive: Potency (C33A) | Potency (CASKI) | Potency (Es-2) | Potency (HeLa) | Potency (Hek293T)

C=C1[C@H](OC(C)=O)[C@H]2[C@@H](OC(C)=O)[C@](C)(OC(C)=O)C[C@]2(OC(C)=O)C(=O)[C@H](C)/C=C/C(C)(C)C(=O)[C@H](OC(=O)C(C)C)[C@H]1OC(C)=O
inactive: Potency (C33A) | Potency (CASKI) | Potency (Es-2) | Potency (HeLa) | Potency (Hek293T)

CC(C)(C)NCCCNC(=O)c1cccc(Br)c1
inactive: Potency (C33A) | Potency (CASKI) | Potency (Es-2) | Potency (HeLa) | Potency (Hek293T)

C[C@@H]1O[C@@H](O[C@@H]2[C@@H](O)[C@H](O[C@H]3CC[C@@]4(C)C(CC[C@]5(C)C4CC=C4[C@@H]6CC(C)(C)CC[C@]6(C(=O)O[C@@H]6O[C@H](CO)[C@@H](O)[C@H](O)[C@H]6O)CC[C@]45C)C3(C)C)O[C@H](C(=O)O)[C@H]2O)[C@H](O)[C@H](O)[C@H]1O (stereo not given in full)
inactive: activity change, negative = cytotoxicity (C33A) -0.88% [at 11.6 µM] | activity change, negative = cytotoxicity (CASKI) 17% [at 11.6 µM] | activity change, negative = cytotoxicity (Es-2) 6.6% [at 11.6 µM] | activity change, negative = cytotoxicity (HeLa) 2.44% [at 11.6 µM] | activity change, negative = cytotoxicity (Hek293T) 5.01% [at 11.6 µM]

C[C@]1(CO)CCC[C@]2(C)C3=C(CCC12)COC3 (stereo not given in full)
inactive: Potency (C33A) | Potency (CASKI) | Potency (Es-2) | Potency (HeLa) | Potency (Hek293T)

C[C@@H]1O[C@@H](O[C@H]2[C@H](O)[C@@H](O)[C@H](OC3CCC4(C)C5CCC(C)(C(CO)OC6OC(CO)C(O)C(O)C6O)CC5=CCC4C3(C)C)O[C@@H]2CO)[C@H](O)[C@H](O)[C@H]1O (stereo not given in full)
inactive: Potency (C33A) | Potency (CASKI) | Potency (Es-2) | Potency (HeLa) | Potency (Hek293T)

C/C1=C\CCC(C)CCO[C@@H]2O[C@H](CO[C@@H]3OC[C@H](O)[C@H](O)[C@H]3OC1=O)[C@@H](O)[C@H](O)[C@H]2O (stereo not given in full)
inactive: Potency (C33A) | Potency (CASKI) | Potency (Es-2) | Potency (HeLa) | Potency (Hek293T)

COC(=O)c1c(C)cc(OC(=O)c2c(C)cc(OC)cc2OC)cc1O[C@@H]1O[C@H](CO)[C@@H](O)[C@H](O)[C@H]1O
inactive: Potency (C33A) | Potency (CASKI) | Potency (Es-2) | Potency (HeLa) | Potency (Hek293T)

CC12CCC(=O)C=C1C(O)CC1C2C(O)CC2(C)C1CC[C@]2(O)C(=O)CO (stereo not given in full)
inactive: activity change, negative = cytotoxicity (C33A) 4.59% [at 11.6 µM] | activity change, negative = cytotoxicity (CASKI) -0.604% [at 11.6 µM] | activity change, negative = cytotoxicity (Es-2) 1.39% [at 11.6 µM] | activity change, negative = cytotoxicity (HeLa) 6.62% [at 11.6 µM] | activity change, negative = cytotoxicity (Hek293T) 5.48% [at 11.6 µM]

C=C[C@]1(C)C[C@H](O)[C@@H]2[C@H](OC(=O)[C@@H]2C)C1/C(C)=C/O[C@@H]1O[C@H](CO)[C@@H](O)[C@H](O)[C@H]1O (stereo not given in full)
inactive: Potency (C33A) | Potency (CASKI) | Potency (Es-2) | Potency (HeLa) | Potency (Hek293T)

Cc1noc(=O)c2ccc(NC(=O)C(O)(CC(C)(C)c3cccc4c3OCC4)C(F)(F)F)cc12 (stereo not given)
inactive: Potency (C33A) | Potency (CASKI) | Potency (Es-2) | Potency (HeLa) | Potency (Hek293T)

C=C1OC2CC(C(=O)O)C=CC2NC1=O (stereo not given)
inactive: Potency (C33A) | Potency (CASKI) | Potency (Es-2) | Potency (HeLa) | Potency (Hek293T)
